Bioassay records: PubChem BioAssay, National Center for Advancing Translational Sciences (NCATS)
Sampled rows, rich in hits. Any-hit rate of the full collection: about 11%.
G9a block – inhibitors of human histone lysine methyltransferase G9a | G9a H3K9 monomethylation, AlphaScreen, 2 h | Q96KQ7 | AID 504332 | 350,000 tested, 8.8% active | Potency, µM (titrated, usually from 102 µM), for the others: top-dose activity, negative = inhibition, usual class: inhibitors; note: potency is the fitted concentration of half-maximal effect; % is set by controls: 0 for no effect and ±100 for the full control effect; nearly all actives have a fitted effect of over 75% in size
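AlphaScreen detection with an anti-monomethyl H3K9 antibody quantified product after a 2 h room-temperature reaction containing 500 nM biotinylated H3K9 peptide, 20 µM SAM and 20 nM enzyme, which had been preincubated 15 min with compound.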
PI5P4K alpha inh – PI5P4K alpha (human) kinase inhibition; PI5P4Kalpha enzyme, ADP-Glo luminescence, 60 min; active compounds read low; max response, %; 330,000 tested, 1.2% active; P48426; active = max response of -50% or lower; inconclusive = between -30% and -50%; inactive = -30% or higher; note: value at the top dose of about 77 µM; % is set by controls: 0 for no effect and ±100 for the full control effect
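Enzyme plus substrate dispensed, test compounds pinned in, then ATP (5 microM final) added. After 60 min at RT, ADP-Glo reagent 1 for 45 min and reagent 2 for 30 min preceded luminescence imaging.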
L3MBTL1 block – blocks human L3MBTL1 | Q9Y468 | AlphaScreen L3MBTL1–H3K9me1 peptide binding | Potency, µM (doses to about 57.1 µM), inactives show at the top dose activity, negative = inhibition, usual class: inhibitors | 230,000 tested, 0.66% active | AID 485360; note: potency is the fitted concentration of half-maximal effect; % is set by controls: 0 for no effect and ±100 for the full control effect; nearly all actives have a fitted effect of over 60% in size
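AlphaScreen assay: L3MBTL1 (50 nM final) was preincubated 30 min at room temperature with biotinylated H3(1-15)K9me1 peptide (75 nM final), then 30 min with library compounds; streptavidin donor and nickel chelate acceptor beads (10 ug/mL final) added, 30 min dark.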
JMJD2A Tudor inh – JMJD2A Tudor domain (human) inhibition. 390,000 tested, 4.4% active. AID 504339. O75164. Potency, µM (doses to about 114 µM), without a hit: at the top dose activity change, negative = inhibition, hits mostly inhibitors. AlphaScreen JMJD2A-Tudor / H3K4me3 peptide binding; note: potency is the fitted concentration of half-maximal effect; % is set by controls: 0 for no effect and ±100 for the full control effect; nearly all actives have a fitted effect of over 50% in size
BAZ2B block – inhibitors of human BAZ2B bromodomain | Potency, µM (series often up to 114 µM), for inactives: at the top dose activity change, negative = inhibition, usual class: inhibitors | AlphaScreen BAZ2B-H3K14Ac peptide displacement | 360,000 tested, 4.4% active; note: potency is the fitted concentration of half-maximal effect; % is set by controls: 0 for no effect and ±100 for the full control effect; nearly all actives have a fitted effect of over 60% in size
Target sequence (Q9UIF8 whole entry, looked up): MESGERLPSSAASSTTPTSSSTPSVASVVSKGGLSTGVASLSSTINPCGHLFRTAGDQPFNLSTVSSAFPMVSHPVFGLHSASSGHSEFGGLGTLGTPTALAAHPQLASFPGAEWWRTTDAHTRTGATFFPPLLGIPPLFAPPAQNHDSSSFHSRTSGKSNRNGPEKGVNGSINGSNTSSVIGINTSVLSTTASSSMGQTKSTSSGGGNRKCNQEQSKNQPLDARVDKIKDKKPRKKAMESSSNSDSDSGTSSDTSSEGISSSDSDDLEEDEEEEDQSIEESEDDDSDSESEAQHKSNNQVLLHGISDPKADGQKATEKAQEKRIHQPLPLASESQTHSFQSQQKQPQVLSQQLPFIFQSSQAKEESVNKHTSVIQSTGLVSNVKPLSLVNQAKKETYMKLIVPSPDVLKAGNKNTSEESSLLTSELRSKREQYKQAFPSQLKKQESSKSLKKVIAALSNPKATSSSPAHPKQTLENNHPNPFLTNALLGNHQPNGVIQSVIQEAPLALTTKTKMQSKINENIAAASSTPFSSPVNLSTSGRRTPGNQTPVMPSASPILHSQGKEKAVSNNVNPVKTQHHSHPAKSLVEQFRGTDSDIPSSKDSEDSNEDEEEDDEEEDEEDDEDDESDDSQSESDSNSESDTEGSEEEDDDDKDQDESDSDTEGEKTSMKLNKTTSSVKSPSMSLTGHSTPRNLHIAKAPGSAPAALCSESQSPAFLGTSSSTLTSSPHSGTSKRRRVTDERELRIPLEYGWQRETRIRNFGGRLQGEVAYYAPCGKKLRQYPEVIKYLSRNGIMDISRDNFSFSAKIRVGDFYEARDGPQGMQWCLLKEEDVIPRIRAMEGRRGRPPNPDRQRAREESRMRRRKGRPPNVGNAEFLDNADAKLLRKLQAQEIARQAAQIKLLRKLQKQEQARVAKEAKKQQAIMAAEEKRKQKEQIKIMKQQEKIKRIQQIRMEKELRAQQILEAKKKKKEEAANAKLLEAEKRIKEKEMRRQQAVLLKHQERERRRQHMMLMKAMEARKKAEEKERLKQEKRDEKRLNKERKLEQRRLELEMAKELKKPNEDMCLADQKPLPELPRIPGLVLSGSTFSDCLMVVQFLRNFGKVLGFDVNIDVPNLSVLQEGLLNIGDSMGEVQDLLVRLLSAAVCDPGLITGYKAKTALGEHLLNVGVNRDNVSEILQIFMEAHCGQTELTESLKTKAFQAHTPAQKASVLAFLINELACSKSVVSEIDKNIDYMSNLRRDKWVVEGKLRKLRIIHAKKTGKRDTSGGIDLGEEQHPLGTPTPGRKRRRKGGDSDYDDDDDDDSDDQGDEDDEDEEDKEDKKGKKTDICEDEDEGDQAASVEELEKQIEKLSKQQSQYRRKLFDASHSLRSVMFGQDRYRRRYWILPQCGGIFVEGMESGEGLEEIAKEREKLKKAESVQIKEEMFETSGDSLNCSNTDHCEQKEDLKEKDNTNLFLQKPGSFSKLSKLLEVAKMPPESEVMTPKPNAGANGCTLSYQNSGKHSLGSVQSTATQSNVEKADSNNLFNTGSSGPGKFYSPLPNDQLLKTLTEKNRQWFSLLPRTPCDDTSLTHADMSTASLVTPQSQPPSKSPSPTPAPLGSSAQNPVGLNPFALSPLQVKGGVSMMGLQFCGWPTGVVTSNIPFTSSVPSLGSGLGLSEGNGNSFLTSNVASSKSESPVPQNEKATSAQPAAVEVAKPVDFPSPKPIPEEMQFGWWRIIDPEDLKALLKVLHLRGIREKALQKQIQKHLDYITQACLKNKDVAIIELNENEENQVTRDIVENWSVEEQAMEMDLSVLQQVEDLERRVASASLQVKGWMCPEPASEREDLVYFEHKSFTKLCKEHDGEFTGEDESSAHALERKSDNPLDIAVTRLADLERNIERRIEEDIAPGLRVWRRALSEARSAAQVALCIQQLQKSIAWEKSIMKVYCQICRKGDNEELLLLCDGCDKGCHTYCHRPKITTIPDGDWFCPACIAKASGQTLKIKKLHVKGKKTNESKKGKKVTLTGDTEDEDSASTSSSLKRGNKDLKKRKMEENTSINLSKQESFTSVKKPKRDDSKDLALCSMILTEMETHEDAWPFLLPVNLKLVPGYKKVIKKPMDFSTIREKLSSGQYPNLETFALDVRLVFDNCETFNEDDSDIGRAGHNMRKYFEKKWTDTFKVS
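BAZ2B 50 nM plus b-H3(5-23)K14Ac 50 nM, PBS pH 7.4/0.01% Tween-20, 30 min RT; compound added (max 110 uM), 30 min RT; streptavidin donor/Ni-chelate acceptor beads 10 ug/mL final, 20 min dark; AlphaScreen read.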
HP1b binding inh – blocks HP1-beta chromodomain binding to methylated histone tails. P83916. AlphaScreen HP1-beta / biotin-H3K9me3 peptide binding. Potency, µM (top dose mostly 114 µM), for the others: at the top dose activity change, negative = inhibition, actives largely listed as inhibitors. 390,000 tested, 0.56% active. AID 540317; note: potency is the fitted concentration of half-maximal effect; nearly all actives have a fitted effect of over 70% in size
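HP1-beta protein (50 nM final) preincubated 30 min at room temperature with biotinylated H3(1-18)K9me3 peptide (50 nM) in PBS pH 7.4, 0.01% Tween-20, then compound added for 30 min. AlphaScreen streptavidin donor/nickel chelate acceptor beads (10 ug/mL final), 30 min dark, luminescence read.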
Numbers without * were called inactive; u = inconclusive; x = not tested or not shown; [ ] = another dose, or the depositor's remark. Unless noted, calls come from the whole dose curve; as a rule, active = well fitted inhibition curve with a large enough effect; inconclusive = small, poorly fitted or top-dose-only effect; inactive = no such curve, though single readings can be large or run the other way.

SMILES	G9a block	PI5P4K alpha inh	L3MBTL1 block	JMJD2A Tudor inh	BAZ2B block	HP1b binding inh
COC(=O)[C@@H](N)Cc1ccc(O)c(O)c1	3%[59 µM]	3	-2%	-10%	5%	15%
COc1ccccc1C(=O)Nc1cccc(OCc2cc(=O)n3ccccc3n2)c1	5%[59 µM]	x	x	-11%	7%	21%[57 µM]
COc1cc2c(cc1OC)CN(Cc1cc(=O)oc3cc(C)c(Cl)cc13)CC2	10µM*	-5	-8%	-15%	-9%	30%
N#C/C(=C1/SCC(c2ccccc2Cl)S1)n1ccnc1 (centres undefined)	-5%[59 µM]	x	x	x	x	x
CC12CN3CC(=O)N4CC5(C)CN(CC(C)(C4)C5=O)C(=O)CN(C1)CC(C)(C3)C2=O	35µM*	x	1%	-22%	-8%	38%
CCc1cnc2c(c1SCc1cc(OC)cc(OC)c1)c(=O)n(C)c(=O)n2C	-24%[59 µM]	x	x	-10%	2%	37%
Cc1ccc(C)c(NC(=O)c2cc(=O)c3cc(C)cc(C)c3o2)c1	5%[59 µM]	x	x	-7%	-3%	43%
COc1ccc2c(c1)-c1c(sn(-c3ccccc3)c1=S)C(C)(C)N2	28µM*	19	32µM*	40µM*	8.9µM*	u
CCNC(=O)C1(C)CCN(Cc2cccc(Oc3ccccc3)c2)C1 (centres undefined)	x	-4	x	x	x	x
O=C(CSc1nc(SCC(=O)NCc2ccccc2)n(-c2ccccc2)n1)NCc1ccccc1	25µM*	x	x	-13%	3%	28%
O=C(CCCc1nc2ccccc2s1)NCc1ccccc1	16%[59 µM]	5	2%	-8%	-6%	28%
O=S(=O)(Nc1ncnc2sc3c(c12)CCC3)c1cc(F)ccc1F	x	1	8%	4%	-8%	41%
COC(=O)C1=C(CN2CCCc3ccccc32)NC(=O)NC1c1ccc(F)cc1 (centres undefined)	20µM*	x	-9%	u	u	11%
CCOC(=O)N1CCc2c(sc3c2C(=O)NC(c2ccc(C(=O)OC)cc2)N3)C1 (centres undefined)	10%[59 µM]	x	x	-6%	1%	28%
COc1cc(OC)c(OC)cc1/C=C1\SC(N2CCCCC2)=NC1=O	u	u	x	-28%	-17%	-8%
O=C(O)C1Nc2c(C(=O)N3CCOCC3)cccc2C2C=CCC12 (centres undefined)	8.9µM*	-62*	3.5µM*	11µM*	20µM*	40µM*
C=CCSC1=C(C#N)C(c2ccccc2OCC)C(C#N)C(=O)N1 (centres undefined)	45µM*	x	1%	-31%	-12%	-13%
CC(C)OC(=O)CC(=O)CSc1nc2c(cc1C#N)CCC2	45µM*	0	-2%	2%	-17%	55%
N#Cc1c2c(c(Nc3ccc(O)cc3)n3c1nc1ccccc13)CCC2	1.3µM*	-14	-3%	-19%	-33%	24%
CCOC(=O)N1CCC(NC(=O)C2CCCN(C(=O)N3CCOc4ccccc43)C2)CC1 (centres undefined)	13%[59 µM]	7	x	-2%	0%	12%
CCCCNC(=S)N/N=C/c1cccc(OCC)c1O	x	2	3%	-20%	-26%	20%
O=C(CCn1nc(-c2ccccc2)ccc1=O)NCCCN1CCCCCC1	x	-8	0%	u	79µM*	15%
CCN(CC)CCN1C(=O)C(=O)/C(=C(/O)c2cccc(OC)c2)C1c1ccccn1 (centres undefined)	u	-4	-16%	u	u	8%
CN1C(=O)C2(c3ccccc31)N(C)CC(c1ccccn1)C21SC(=S)N(Cc2ccco2)C1=O (centres undefined)	x	-1	u	28µM*	22µM*	u
CCc1nn(CC(=O)NCCc2ccc(Cl)cc2)c(=O)c2cc3ccccc3n12	5%[59 µM]	x	x	-4%	0%	9%
SMILES	G9a block	PI5P4K alpha inh	L3MBTL1 block	JMJD2A Tudor inh	BAZ2B block	HP1b binding inh
CC(Sc1oc(-c2cccs2)nc1S(=O)(=O)c1ccccc1)c1ccccc1 (centres undefined)	u	x	x	-8%	3%	35%
O=C(c1cc(-c2ccc(Cl)cc2)on1)N(Cc1cccc(F)c1)Cc1ccco1	24%[59 µM]	x	x	6%	6%	66%
Cc1onc(-c2ccccc2)c1C(=O)NC(=S)Nc1sc2c(c1C#N)CCCC2	2µM*	-20	-7%	-35%	u	-3%
c1coc(CSSCc2ccco2)c1	20%[2.33 µM]	u	-6%	56µM*	-4%	u
CCc1cccc(OCCCCNCCCOC)c1	13µM*	-3	6%	6.3µM*	u	u
N#Cc1c(/N=C/c2ccc(-c3ccc(C(=O)O)c(Cl)c3)o2)sc2c1CCCC2	-48%[12.7 µM]	-14	-6%	u	u	u
Cc1ccc(Cc2cn3cc(-c4ccc(F)cc4)nc3s2)cc1	55%[59 µM]	x	x	-2%	34%	71%
COc1ccc2c(c1)C(=O)C(=O)N2	-10%[59 µM]	-11	-11%	-2%[57.1 µM]	u	31%
COCCCNC(=O)c1cc2cc(Br)ccc2oc1=O	-9%	-17	4%	-12%	-16%	27%
CCOc1ccc(C(c2c(O)cc(C)n(Cc3ccco3)c2=O)N2CCN(C)CC2)cc1 (centres undefined)	u	x	x	u	-10%	1%[57 µM]
c1ccc(Cc2nn3c(Cn4nnc5ccccc54)nnc3s2)cc1	8.9µM*	x	2%	-29%	-1%	-41%
O=C(O)COc1ccccc1C1Nc2ccccc2-c2nnc(SCc3ccc(Cl)cc3)nc2O1 (centres undefined)	u	x	x	-33%	u	-1%
C=CCn1c(SCC(=O)N(C)C2CCCCC2)nnc1C1CC1	x	-7	-6%	1%	x	31%
Oc1cccc(C2c3[nH]c4ccccc4c3CCN2Cc2ccc3c(c2)CCO3)c1 (centres undefined)	-44%	-2	u	56µM*	45µM*	-35%
CCN(CC)C(=O)CSc1nc2ccc(NC(=O)CSc3nccn3C)cc2s1	u	x	u	-18%	-7%	4%
O=C(Nc1cccc(C(F)(F)F)c1)N1CCN(C(=O)Nc2cccc(C(F)(F)F)c2)CC1	9%[59 µM]	-1	x	-2%	-5%	19%
CCOc1ccc(NC(=O)COC(=O)CCN2C(=O)C3CC=CCC3C2=O)cc1OCC (centres undefined)	4µM*	-4	-5%	u	u	-21%
COc1ccc(C(=O)/C=C/c2ccccc2)c(O)c1	u	8	u	u	45µM*	u
Oc1cccc(C(Nc2ccccn2)c2ccc3cccnc3c2O)c1Cl (centres undefined)	u	x	x	22µM*	22µM*	-9%
COc1ccc(C2CC(c3ccccc3)Oc3cc(OC)ccc32)cc1 (centres undefined)	x	x	x	40µM*	x	u
